Source: PubChem BioAssay (NCATS)
Where “and” joins values, the source holds several entries; their conditions need not be identical. Equal values may be shown once. Inconclusive results are not listed. Calls of active or inactive are those of the source. Unless noted, calls follow the shape of the dose curve; as a rule, active = well fitted curve in the direction sought with a large enough effect; inconclusive = small, poorly fitted or top-dose-only effect, or another doubt; inactive = no such curve, though single readings can be large; an effect the other way counts as inactive or inconclusive.

How the values were obtained:
[1] = Cell Viability - MRC5 (AID 434; calls by dose curve;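 also: potency is read from the fitted curve at half-maximal effect; potency reflects cytotoxicity seen as loss of intracellular ATP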); conditions: MRC5 lung fibroblast viability, qHTS
In short: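 AC50 values come from Hill-equation fits of intracellular ATP loss, measured by CellTiter-Glo luminescence. Normal lung fibroblasts (MRC5) had 40 hr compound treatment at 37 C, normalized between DMSO and 100 uM tamoxifen.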

[2] = target: Mitogen-activated protein kinase 10 (Mus musculus) (UniProt Q61831); experiment: JNK3 AlphaScreen Assay (AID 530; active = well fitted curve in either direction with a large enough effect, not every such curve was filed as active;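 also: kinase came from lysate of stimulated human HepG2 cells; signal reports phosphorylation of biotinylated GST-cJun 1-79 at Ser73 with 10 µM ATP; % is scaled to controls: 0 for no effect and ±100 for the full control effect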); conditions: JNK3 lysate, c-Jun phosphorylation; series mostly up to 57.1 µM
In short: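 Kinase buffer: 20 mM Tris-HCl pH 7.6, 10 mM MgCl2, 1 mM DTT, 0.1 mM Na3VO4, 0.01% Tween-20; ATP 10 uM. Substrate biotin-GST-cJun(1-79), enzyme from activated HepG2 lysates. Detection by Ser73 phospho-antibody AlphaScreen.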

[3] = Cell Viability - Renal Proximal Tubule (AID 545); conditions: renal proximal tubule cells viability; series mostly up to 91.7 µM; also: nearly all actives have a fitted effect of over 40% in size
In short: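 Rat renal proximal tubule primary cells, 1000/well, exposed to compounds for 40 hr at 37 °C in complete medium; cellular ATP read by CellTiter-Glo luminescence. AC50 from concentration-response fitted with standard Hill equation.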

[4] = Cellular Toxicity (caspase-3) HepG2 (AID 654); conditions: HepG2 caspase-3 activation, luminescence, 0% = DMSO only, 100% = tamoxifen; series mostly up to 92.2 µM;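 also: cells exposed to compound for 16 hours before reading; 0% = DMSO alone and 100% = caspase signal from 100 µM tamoxifen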
In short: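 Luminescent Caspase-Glo 3/7 readout after 16 hr compound exposure of human hepatocellular carcinoma HepG2 cells at 37 °C; qHTS concentration-response, normalized DMSO = 0%, 100 uM tamoxifen = 100%; AC50 by standard Hill equation.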

[5] = Cellular Toxicity (caspase-3) SHSY5Y (AID 657); conditions: SH-SY5Y caspase-3 activation, DMSO zero, 10 µM staurosporine = 100%; series mostly up to 91.7 µM
In short: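 SH-SY5Y human neuroblastoma cells, 1500/well, exposed to compound for 16 hours at 37 °C in complete medium. Caspase-3/7 activity read by Caspase-Glo luminescence after 1 hr at room temperature, normalized to DMSO and 10 uM staurosporine; AC50 from Hill fit.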

[6] = Cellular Toxicity (caspase-3) H-4-II-E (AID 663); conditions: H-4-II-E rat hepatoma; Potency: caspase-3 activation; series mostly up to 92.2 µM;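 also: cells exposed to compound for 16 hr before readout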
In short: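 Caspase 3/7 activation measured by luminescent aminoluciferin substrate cleavage after 16 hr compound treatment of H-4-II-E cells in complete medium. Increase normalized between DMSO (basal) and 100 uM tamoxifen (100%); Hill-equation AC50 from concentration-response.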

[7] = Cellular Toxicity (caspase-3) N2a (AID 665); conditions: N2a cells, luminescence, normalized: DMSO 0%, 10 µM staurosporine 100%; series mostly up to 92.2 µM;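 also: compound exposure lasted 16 h at 37 °C before readout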
In short: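 Luminescent Caspase-Glo 3/7 readout in N2a mouse neuroblastoma cells after 16 h compound exposure at 37 °C. Signal scaled to DMSO (basal) and 10 uM staurosporine (100%). Concentration-response fitted with Hill equation for AC50.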

[8] = Cellular Toxicity (caspase-3) Renal Proximal Tubule (AID 667); conditions: renal proximal tubule cells; series mostly up to 91.7 µM;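 also: cells exposed to compound for 16 hours at 37 °C before detection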
In short: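 Freshly isolated primary rat kidney proximal tubule cells, 1000/well, treated 16 hr at 37 °C, then Caspase-Glo 3/7 luminescence after 1 hr. Normalized to DMSO and 10 uM staurosporine; AC50 from Hill fit.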

[9] = Cell Viability - LYMP2-001 (AID 921); conditions: LYMP2-001 lymphoblastoid cell viability; series mostly up to 92.2 µM;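 also: 0% = DMSO only and full inhibition = tetraoctylammonium bromide control wells; nearly all actives have a fitted effect of over 70% in size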
In short: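 Human lymphoblastoid LYMP2-001 cells, 2500 per well, in complete medium, treated 24 h at 37 C. Viability from cellular ATP by CellTiter-Glo luminescence; AC50 from Hill-equation fits of qHTS concentration-response.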

[10] = MultiTox-Fluor Cytotoxicity Assay - LYMP1-003 - Dead Cells (AID 961); conditions: LYMP1-003 lymphoblastoid cells, dead-cell protease fluorescence; series mostly up to 92.2 µM; also: nearly all actives have a fitted effect of over 70% in size
In short: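 Dead-cell protease release, detected as bis-AAF-R110 fluorescence at 485/520 nm, was measured in LYMP1-003 cells after 16 h compound treatment at 37 C. AC50 values came from Hill-modeled qHTS curves normalized to DMSO (0%) and 15 uM tetraoctylammonium bromide (100%).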

[11] = Cell Viability - LYMP1-003 - Assay at 24 hr (AID 963); conditions: LYMP1-003 lymphoblastoid cell viability; series mostly up to 92.2 µM;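 also: plate controls were DMSO only for no effect and tetraoctylammonium bromide positive control for full effect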
In short: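 CellTiter-Glo luminescence (intracellular ATP) read after 24 hr, 37 C compound exposure of 2500 LYMP1-003 human lymphoblastoid cells/well in complete medium; qHTS concentration series; AC50 via standard Hill equation.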

[12] = Cell Viability - LYMP1-003 - Assay at 40 hr (AID 964); conditions: LYMP1-003 lymphoblastoid viability; series mostly up to 92.2 µM; also: % is scaled to controls: 0 for no effect and ±100 for the full control effect; nearly all actives have a fitted effect of over 60% in size
In short: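 LYMP1-003 lymphoblastoid cells, 2500/well; 5 hr preincubation, 40 hr compound exposure, 37 C; CellTiter-Glo 30 min RT; luminescence; Hill-fit AC50. Positive control tetraoctylammonium bromide.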

[13] = Cell Viability - LYMP2-021 (AID 974); conditions: LYMP2-021 lymphoblastoid cells viability; series mostly up to 92.2 µM;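 also: compound exposure lasts 24 hours at 37 °C; % is scaled to controls: 0 for no effect and ±100 for the full control effect; nearly all actives have a fitted effect of over 55% in size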
In short: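 ATP luminescence (CellTiter-Glo, 30 min RT) after 24 h compound exposure at 37 C; 2500 human lymphoblastoid cells/well, 5 h settle beforehand. Cytotoxicity = concentration-dependent ATP drop, AC50 by Hill fit.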

[14] = Cell Viability - LYMP2-006 (AID 978); conditions: LYMP2-006 lymphoblastoid cell viability, qHTS; series mostly up to 92.2 µM;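 also: cells exposed to compound for 24 hours; % is scaled to controls: 0 for no effect and ±100 for the full control effect; nearly all actives have a fitted effect of over 60% in size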
In short: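 Human lymphoblastoid cells (LYMP2-006), 2500/well in complete medium, were treated with compound for 24 hr at 37 C. Cellular ATP was read by CellTiter-Glo luminescence after 30 min, and AC50 values came from Hill-equation fits of concentration-response data.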

[15] = Cell Viability - LYMP2-008 (AID 980); conditions: LYMP2-008 lymphoblastoid cell viability, qHTS; series mostly up to 92.2 µM; also: % is scaled to controls: 0 for no effect and ±100 for the full control effect; nearly all actives have a fitted effect of over 60% in size
In short: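 Luminescent ATP read-out (CellTiter-Glo, 30 min RT) after 24 hr compound exposure at 37 C of human lymphoblastoid cells in complete medium. Decrease in ATP taken as cytotoxicity; AC50 derived by standard Hill fit of qHTS concentration-response data.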

[16] = Cell Viability - LYMP1-002 - Assay at 24 hr (AID 993); conditions: LYMP1-002 lymphoblastoid cells viability; series mostly up to 92.2 µM; also: % is scaled to controls: 0 for no effect and ±100 for the full control effect
In short: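 CellTiter-Glo luminescence (intracellular ATP) after 24 h compound exposure, 37 C, in LYMP1-002 human lymphoblastoid cells; decreased ATP taken as cytotoxicity. AC50 from standard Hill fit of concentration-response curves.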

[17] = qHTS assay for small molecule activators of the human pregnane X receptor (PXR) signaling pathway (AID 720659; call rule not given here; also: 0% is about no effect); conditions: DPX-2 HepG2 CYP3A4-luciferase, 24 h; series mostly up to 92.3 µM
[18] = Cell Viability - LYMP2-009 (AID 968); conditions: LYMP2-009 lymphoblastoid cell viability; series mostly up to 92.2 µM;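 also: 0% = DMSO alone and the full-kill end = tetraoctylammonium bromide at 92 µM; nearly all actives have a fitted effect of over 55% in size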
[19] = Cell Viability - LYMP2-018 (AID 985); conditions: LYMP2-018 lymphoblastoid cells, viability (qHTS); series mostly up to 92.2 µM;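 also: plate controls were DMSO only for no effect and tetraoctylammonium bromide at 92 µM for full effect; nearly all actives have a fitted effect of over 50% in size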
In short: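 2500 cells/well; 5 hr 37 C; cmpd 24 hr 37 C, complete medium; CellTiter-Glo 30 min RT; luminescence. Tetraoctylammonium bromide positive control. AC50 via Hill fit.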

[20] = qHTS assay for environmental chemicals that activate the Aryl hydrocarbon Receptor (AhR) signaling pathway (AID 651777); conditions: 1A2-DRE human hepatoma cells, luciferase, 24 h; activation: hits give high values; also: % of control where 0% means no effect; nearly all actives have a fitted effect of over 15% in size
In short: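 Concentration–response screening used 1,200 1A2-DRE cells per well, 24 hr compound exposure (37 C, 5% CO2), and One-Glo luminescence as the AhR-driven CYP1A2 reporter signal.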

O=C(O)CCl
inactive: Potency [1] > 92 µM | Potency [2] | outcome [3] | outcome [4] | outcome [5] | Potency [6] | outcome [7] | outcome [8] | Potency [9] | Potency [10] | outcome [11] | Potency [12] | Potency [13] | Potency [14] | Potency [15] | Potency [16] | outcome [17]

Nc1ccc([N+](=O)[O-])cc1[N+](=O)[O-]
inactive: Potency [1] > 92 µM | Potency [2] | outcome [3] | outcome [4] | Potency [6] | outcome [7] | outcome [8] | Potency [9] | Potency [10] | outcome [11] | Potency [12] | Potency [18] | Potency [14] | Potency [15] | Potency [19] | Potency [16] | activation [20] 0.484% | outcome [17]

CC(C)(Cl)Cl
inactive: Potency [1] > 92 µM | Potency [2] | outcome [3] | outcome [4] | outcome [5] | Potency [6] | outcome [7] | outcome [8] | Potency [10] | outcome [11] | Potency [12] | Potency [18] | Potency [13] | Potency [14] | Potency [15] | Potency [19] | Potency [16] | activation [20] 0.894% | outcome [17]

CCCCNC(=O)n1c(NC(=O)OC)nc2ccccc21
inactive: Potency [1] > 92 µM | Potency [2] | outcome [4] | outcome [5] | outcome [7] | outcome [8] | Potency [9] | Potency [10] | Potency [18] | Potency [13] | Potency [15] | Potency [19] | Potency [16] | activation [20] 8.93% and 9.96% | outcome [17]

Nc1ccc(-c2ccc(N)cc2)cc1
inactive: Potency [1] > 92 µM | Potency [2] | outcome [3] | outcome [4] | outcome [5] | outcome [7] | outcome [8] | Potency [9] | Potency [10] | outcome [11] | Potency [18] | Potency [13] | Potency [14] | Potency [15] | Potency [19] | activation [20] 11.6% | outcome [17]

CCCCOC(=O)c1ccccc1N
inactive: Potency [1] > 92 µM | Potency [2] | outcome [4] | outcome [5] | Potency [6] | outcome [7] | outcome [8] | Potency [9] | Potency [10] | outcome [11] | Potency [12] | Potency [18] | Potency [13] | Potency [14] | Potency [15] | Potency [19] | activation [20] 0.138% | outcome [17]

C=C(Cl)CSC(=S)N(CC)CC
inactive: Potency [1] > 92 µM | outcome [3] | outcome [5] | outcome [7] | outcome [8] | Potency [9] | Potency [10] | Potency [12] | Potency [13] | Potency [14] | Potency [16] | activation [20] 0.101% | outcome [17]

Nc1cccc(Cl)c1
inactive: Potency [1] > 92 µM | Potency [2] | outcome [3] | outcome [4] | outcome [5] | Potency [6] | outcome [8] | Potency [9] | Potency [10] | Potency [12] | Potency [18] | Potency [14] | Potency [15] | Potency [19] | Potency [16] | activation [20] -0.221% | outcome [17]
